Screening data: PubChem, National Center for Advancing Translational Sciences (NCATS)
Sampled rows, rich in hits. Any-hit rate of the full collection: about 1.9%.
ClpP mod = qHTS Assay for Activators of ClpP; purified B. subtilis ClpP, FRET peptide cleavage, 20 min; AID 651965, 2013; ATP-dependent Clp protease proteolytic subunit (Bacillus subtilis (strain 168)), P80244; 340,000 compounds, 1.9% hits; Potency, µM (highest dose often 57.5 µM), without a hit: at the highest dose activity change, negative = active; active means well fitted falling curve with a large enough effect; inconclusive means small, poorly fitted or top-dose-only effect; inactive means no such curve, though single readings can be large or run the other way; further: potency means the concentration at half of the fitted maximal effect; the source files actives as falling curves though it sought activators and does not explain the sign; nearly all actives have a fitted effect of over 65% in size
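Purified B. subtilis ClpP, 10 microg/mL final in Tris/HCl pH8 with KCl, BSA, glycerol and Tween-20, cleaved an Abz/nitrotyrosine-quenched decapeptide. Fluorescence (ex 320, em 430) was read at 0 and 20 min at room temperature. Delta was normalized to 5.8 microM ADEP and DMSO/no-enzyme controls.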
CXXC DNA block = MLL CXXC-DNA interaction inhibition | MLL-CXXC / FITC-HOXA9 DNA fluorescence polarization | Q03164 | 290,000 compounds, 0.037% hits | Potency, µM (highest dose often 115 µM), for inactives: at the top dose activity change, negative = inhibition, most hits filed as inhibitors | AID 2662; active means well fitted inhibition curve with a large enough effect in the polarisation, with a control signal flat, not every such curve was filed as active; inconclusive means small, poorly fitted or top-dose-only effect, or effect the other way, or a change in a side signal; inactive means no such curve, though single readings can be large or run the other way; the % refers to the polarisation; further: potency means the concentration at half of the fitted maximal effect
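Fluorescence polarization: 7 uM MLL-CXXC (stock) preincubated 5 min with compounds, then 50 nM fluorescein-HOX-A9 DNA (stock) added; 30 min ambient. Buffer 50 mM Tris-HCl pH 7.5, 50 mM NaCl, 1 mM DTT, 0.05% BSA.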
Menin-MLL TR inh = menin-MLL binding inhibition, Texas Red mutant peptide; Menin + Texas Red MLL mutant peptide, fluorescence polarization; 270,000 compounds, 0.23% hits; Potency, µM (series often up to 61.6 µM), for inactives: at the top dose FP activity change, negative = inhibition, hits mostly inhibitors; active means well fitted inhibition curve with a large enough effect in the polarisation, with a control signal flat, not every such curve was filed as active; inconclusive means small, poorly fitted or top-dose-only effect, or effect the other way, or a change in a side signal; inactive means no such curve, though single readings can be large or run the other way; the % refers to the polarisation; further: potency means the concentration at half of the fitted maximal effect; % of control where 0% means no effect
Target sequence (O00255 whole entry, looked up): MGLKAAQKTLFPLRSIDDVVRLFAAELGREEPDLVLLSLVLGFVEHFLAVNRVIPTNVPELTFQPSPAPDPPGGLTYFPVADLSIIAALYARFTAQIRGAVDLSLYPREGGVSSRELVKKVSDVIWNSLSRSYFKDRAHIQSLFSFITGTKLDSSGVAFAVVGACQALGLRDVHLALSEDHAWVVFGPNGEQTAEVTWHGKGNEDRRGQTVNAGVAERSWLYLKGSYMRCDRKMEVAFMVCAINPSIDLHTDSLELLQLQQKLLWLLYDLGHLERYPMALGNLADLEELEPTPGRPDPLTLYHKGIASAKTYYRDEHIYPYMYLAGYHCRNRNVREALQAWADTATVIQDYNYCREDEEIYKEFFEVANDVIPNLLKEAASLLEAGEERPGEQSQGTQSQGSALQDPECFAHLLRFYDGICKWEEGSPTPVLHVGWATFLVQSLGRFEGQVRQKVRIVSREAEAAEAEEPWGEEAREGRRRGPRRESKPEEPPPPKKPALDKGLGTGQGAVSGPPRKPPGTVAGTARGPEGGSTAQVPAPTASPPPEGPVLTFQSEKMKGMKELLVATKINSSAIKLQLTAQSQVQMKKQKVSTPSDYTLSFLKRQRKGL
PINK1 modulator = changes PINK1 expression. 410,000 compounds, 0.2% hits. PINK1 immunofluorescence, high-content cytometry, 24 h. Potency, µM (doses to about 76.6 µM), for the others: at the highest dose activation (PINK1 increase), most hits filed as activators. AID 624263; active means well fitted activation curve with a large enough effect; inconclusive means small, poorly fitted or top-dose-only effect; cell line not stated here; further: potency means the concentration at half of the fitted maximal effect; % of control where 0% means no effect; nearly all actives have a fitted effect of over 65% in size
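Readout is PINK1 immunofluorescence, quantified alongside mitochondrial, cell and nuclear markers by laser-scanning microplate cytometry. Cells from a stable line were exposed to compound titrations (5 concentrations) for 24 hours, with CCCP controls.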
Epigenetic reg = regulators of epigenetic silencing causing reporter derepression in mouse cells; murine LDR cells, GFP reporter derepression, 30 h; AID 1865; Potency, µM (top dose mostly 53.9 µM), inactives show top-dose GFP activation, actives largely listed as activators; 280,000 compounds, 0.2% hits; active means well fitted activation curve with a large enough effect; inconclusive means small, poorly fitted or top-dose-only effect; further: potency means the concentration at half of the fitted maximal effect; % of control where 0% means no effect; nearly all actives have a fitted effect of over 60% in size
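Readout is the number of GFP-expressing murine LDR cells, counted by cytometry following washing. Cells were treated with compound for 30 h at 37 C; the stably integrated CMV-GFP locus is normally silent.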
Menin MLL FP FL = displaces fluorescein MLL peptide from human menin | Fluorescence polarization, fluorescein-MLL peptide displacement from menin | FP activity change, % at 61.4 µM | 290,000 tested, under 10 active | AID 1766; active means well fitted curve in the direction sought with a large enough effect in the polarisation, not every such curve was filed as active; inconclusive means small, poorly fitted or top-dose-only effect, or effect the other way, or a change in a side signal; inactive means no such curve, though single readings can be large or run the other way; the % refers to the polarisation; further: % of control where 0% means no effect
* = called active by the depositor; ? = inconclusive; . = not tested or not shown; [ ] = another dose, or the depositor's remark.

SMILES	ClpP mod	CXXC DNA block	Menin-MLL TR inh	PINK1 modulator	Epigenetic reg	Menin MLL FP FL
O=c1[nH]c2cc3c(cc2cc1CN(CCO)S(=O)(=O)c1ccccc1Cl)OCCO3	28µM*	4%	6%	1%[38.3 µM]	1%	0
N/C(=N/OCc1cccc([N+](=O)[O-])c1)c1nonc1N	11µM*	18%	-3%	-3%	-7%	3
COc1cc2cc(CN(CCCO)S(=O)(=O)c3ccccc3)c(=O)[nH]c2cc1OC	13µM*	2%	16%	.	3%	-1
COc1cc2cc(CN(CCCN3CCOCC3)C(=O)Nc3ccccc3F)c(=O)[nH]c2cc1OC	.	1%	-5%	-2%	0%	2
Cc1cccn2cc(-c3ccccc3)nc12	10µM*	-2%	-17%	0%	-1%	1
N#C/C(=C/c1ccc(N2CCCCCC2)o1)c1ccc(F)cc1	32µM*	.	.	21%	.	.
O=C(c1cnn(-c2nccc(-c3ccco3)n2)c1C1CC1)N1CCCCC1c1cccnc1 (stereo unspecified)	.	.	.	0%	.	.
Cc1cccc(C(=O)Nc2ccccc2OCc2cc(=O)n3cc(C)ccc3n2)c1	-3%	.	.	0%	-2%	.
CCN1C(=O)CC(CC(=O)N2CCC(c3nc4ccc(F)cc4[nH]3)CC2)(c2ccccc2C)C1=O (stereo unspecified)	.	.	.	1%	.	.
C/C(=C(/CCOC(=O)C(C)C)SS/C(CCOC(=O)C(C)C)=C(\C)N(C=O)Cc1cnc(C)nc1N)N(C=O)Cc1cnc(C)nc1N	.	-8%	-9%	.	.	-6
COC(=O)c1ccn(C(=O)c2ccc(Cl)cc2)n1	28µM*	10%	14%	5%[38.3 µM]	-1%	-3
CCOc1cc(CNc2ccc(N(C)C)cc2)cc(Br)c1OCC(=O)NC(C)(C)C	-16%	1%	?	9%	-3%	-3
COc1cccc(-c2nn(C)c3sc(C(=O)NCc4ccccn4)cc23)c1	28µM*	13%	-20%	-1%	1%	2
NC(=O)c1cc2nc(-c3ccco3)cc(C(F)(F)F)n2n1	?	-7%	-29%	0%[38.3 µM]	0%	0
O=C(NCCc1ccccc1)c1cnc2sc(N3CCOCC3)nn2c1=O	10µM*	.	.	1%	0%	.
COCC(C)NCc1cc2ccc(OC)cc2nc1N1CCN(c2ccc(F)cc2)CC1 (stereo unspecified)	.	.	.	4%	.	.
CCOC(=O)c1c(NC(=O)c2c(-c3ccccc3)noc2C)sc(C)c1-c1ccccc1	14µM*	-2%	0%	3%	3%	6
COc1ccccc1N1CCN(C(=O)c2ccc(COc3cccc4c3OC(C)(C)C4)cc2)CC1	0%	.	.	0%	.	.
Fc1ccc(C2=CC(c3ccc(Br)o3)n3ncnc3N2)cc1 (stereo unspecified)	32µM*	7%	22%	1%	-10%	?
COCCC(=O)N1CCC(Oc2ccc(C(=O)N(C)CCCC3CCCC3)cc2)CC1	-2%	?	-13%	-1%	.	6
COc1cc2cc(CN(Cc3nnnn3C3CCCC3)C3CCCC3)c(=O)[nH]c2cc1OC	.	-7%	6%	.	1%	1
O=P(CCNCc1ccco1)(c1ccccc1)c1ccccc1	4µM*	15%	-1%	3%	0%	-4
CCC1(CC)NC(=O)N(CC(=O)OCc2nc3cc(C(=O)OC)ccc3c(=O)[nH]2)C1=O	28µM*	.	.	-3%	.	.
CC(C)(C)C(=O)Nc1ccccc1-c1nc2ccccc2[nH]c1=O	.	-3%	2%	1%	.	9
Cc1ccc(S(=O)(=O)N(C)C)cc1NC(=O)c1cc(-c2ccco2)nc2ccccc12	28µM*	-2%	.	3%	.	.
SMILES	ClpP mod	CXXC DNA block	Menin-MLL TR inh	PINK1 modulator	Epigenetic reg	Menin MLL FP FL
COc1cccc(NC(=O)c2cc(CN3C(=O)c4ccccc4C3=O)ccc2OC)c1	10µM*	-1%	14%	6%	1%	-1
CC/C(=N/Nc1cccc(Cl)c1)c1cnnc(SC)n1	-6%	0%	-27%	20µM*	?	-3
CN1C(=O)c2ccccc2N(C)C1c1ccc(F)cc1 (stereo unspecified)	0%	26%	3%	3%	.	-3
COc1ccc(/C=N/Nc2nncn2N)cc1Br	16µM*	3%	-1%	4%	.	-5
c1cncc(OC2CCN(Cc3ccc4c(c3)CN(Cc3nc5ccccc5s3)CCO4)CC2)c1	.	.	.	0%	.	.
COC(=O)c1ccccc1NC(=O)c1ccc(COc2ccc3c(c2)CCC3)cc1	?	-1%	0%	3%	?	-1
Cn1cccc1/C=C1\Cc2ccccc2C1=O	2%	8%	-3%	3%	5%	?
Cc1cc2nc(-c3ccc(NC(=O)C(C)C)cc3)oc2cc1C	31%	25%	2%	-2%	5%	2
CCOc1ccc(CN2CCN(Cc3ccc4c(c3)c3ccccc3n4CC)CC2)cc1	20µM*	.	.	2%	-2%	.
COC(=O)c1cc(C)c(C)cc1NC1OC(CO)C(O)C1O (stereo unspecified)	3.5µM*	.	.	-1%	.	.
O=C(c1n[nH]c2c1CCCC2)N1CCOc2ccc(C(O)C(c3ccccc3)c3ccccc3)cc2C1 (stereo unspecified)	.	.	.	0%	.	.
c1csc(-c2ccc3ccccc3n2)c1	14µM*	-8%	-1%	2%	-1%	0
CN(N)c1nc(C(F)(F)F)nc2ccccc12	.	4%	1%	1%	-3%	4
COc1cc(C)c(CN2CCOc3ccc(C(O)c4cccnc4)cc3C2)cc1C (stereo unspecified)	.	.	.	0%	.	.
CC(C)CNC(=O)CSc1ccc(Cl)cc1	25µM*	-4%	1%	0%	0%	3
COc1ccc(-c2nn(-c3ccccc3)cc2/C=N/NC(=O)c2ccc3c(c2)OCO3)cc1	.	12%	?	.	0%	6
CC(Nc1ccc2c(c1)OCCO2)C(=O)Nc1ccc2c(c1)OCO2 (stereo unspecified)	.	2%	6%	1%	1%	-2
Cc1cc(C)cc(N2CC(O)=C(c3nc4ccccc4c(=O)[nH]3)C2=N)c1	.	36%	4%	24%	9%	8
COc1ccccc1-c1cc(C(=O)Nc2ccc(F)cc2F)no1	?	-10%	11µM*	6%[38.3 µM]	0%	5
CCc1cc(C(=O)N2CCN(C(=O)c3ccco3)CC2)sc1C	28µM*	.	.	-6%	.	.
Oc1c(CN2CCc3ccccc3C2)cc(Cl)c2cccnc12	-2%	13%	-13%	2%	4µM*	-4
CCOP(=O)(OCC)c1nc(-c2ccccc2)oc1N1CCCCC1	4%	7%	32µM*	0%	.	4
CCOP(=O)(Nc1cccc2oc(=O)c3ccccc3c12)OCC	11µM*	.	.	0%	.	.
